Test results taken from PubChem BioAssay (NCATS).
Records with an inconclusive call do not appear. A number with no mark means an inactive call. The source made the active and inactive calls. The call rests on the fitted dose curve; in most records, active means well fitted inhibition curve with a large enough effect; inconclusive means small, poorly fitted or top-dose-only effect; inactive means flat fitted curve, though single readings scatter.

Experiments:
Assay in all cases: Cytotoxic Profiling of Annotated Libraries Using Quantitative High-Throughput Screening (AID 1296008); further: nearly all actives have a fitted effect of over 60% in size
Details in all cases: Five cell lines viability, CellTiter-Glo ATP luminescence, 48-72 h; max response: hits give low values
CRL-7250 = system: CRL-7250
Method in brief: (§1)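 Cytotoxicity was measured as CellTiter-Glo ATP luminescence, read after 10 min at room temperature. Compound treatment of the cells lasted 48 or 72 hr at 37 degrees Celsius in a qHTS format.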

HEK293 = system: HEK293
Method in brief: as §1

HaCat = system: HaCat
Method in brief: as §1

KB-3-1 = system: KB-3-1
Method in brief: as §1
On the % scale 0 is the no-effect control and ±100 the full control effect; potency means the concentration at half of the fitted maximal effect.

In the case of `O=C(OCC1(COC(=O)c2cccnc2)CCCC(COC(=O)c2cccnc2)(COC(=O)c2cccnc2)C1O)c1cccnc1`, the max response (CRL-7250) is reported as -5.9%, the max response (HEK293) is reported as -9.95% and the outcome (HaCat) is reported as “inactive”. It also gave a max response (KB-3-1) of 8.89%.

With `CC(C(=O)O)c1ccc(/C=C2\CCCCC2=O)cc1` (stereo not given) the max response (CRL-7250) was 1.18%, the max response (HEK293) was -12.2% and the outcome (HaCat) was “inactive”. For the same molecule, the outcome (KB-3-1) was “inactive”.

With `CO/N=C(/C(=O)N[C@@H]1C(=O)N2C(C(=O)OCOC(=O)C(C)(C)C)=C(C)CS[C@H]12)c1csc(N)n1` the outcome (CRL-7250) was “inactive”, the max response (HEK293) was 4.75% and the outcome (HaCat) was “inactive”. The max response (KB-3-1) was -4.57%.

In the case of `CC(=O)OCC(=O)[C@@]1(O)CCC2C3CCC4=CC(=O)CC[C@]4(C)C3[C@@H](O)C[C@@]21C` (stereo not given in full), the outcome (CRL-7250) is reported as “inactive”, the max response (HEK293) is reported as 2.9% and the max response (HaCat) is reported as 3.13%. For the same molecule, the max response (KB-3-1) was 0.5%.

`Cn1cc(S(C)=O)c(=O)c2ccc(F)cc21` (stereo not given) gave a max response (CRL-7250) of -2.16%, a max response (HEK293) of -2.1% and a max response (HaCat) of -31%. It also gave a max response (KB-3-1) of 2.67%.

Molecule `Brc1ccc([C@H]2CN3CCSC3=N2)cc1` has a max response (CRL-7250) of -3.15%, a max response (HEK293) of 3.24% and a max response (HaCat) of -7.1%. It also gave a max response (KB-3-1) of 5.27%.

With `CC1(C)S[C@@H]2[C@H](NC(=O)C(c3ccccc3)S(=O)(=O)O)C(=O)N2[C@H]1C(=O)O` (stereo not given in full) the max response (CRL-7250) was 1.53%, the max response (HEK293) was -0.254% and the max response (HaCat) was -6.19%. For the same molecule, the max response (KB-3-1) was -0.526%.

`CN1C(=O)CC(C)(c2ccccc2)C1=O` (stereo not given) was tested, and the max response (CRL-7250) was -0.376%, the max response (HEK293) was 1.84% and the outcome (HaCat) was “inactive”. The max response (KB-3-1) was -1.96%.

With `N=C(N)c1ccc(OCCCOc2ccc(C(=N)N)cc2)cc1` the max response (CRL-7250) was 2.23%, the Potency (HEK293) was 7.5 µM (active) and the outcome (HaCat) was “inactive”. For the same molecule, the max response (KB-3-1) was -29%.

With `CCC(=O)O[C@H]1[C@H](O[C@@H]2[C@@H](C)[C@H](O[C@H]3C[C@@](C)(OC)[C@@H](O)[C@H](C)O3)[C@@H](C)C(=O)O[C@H](CC)[C@@](C)(O)[C@H](O)[C@@H](C)C(=O)[C@H](C)C[C@@]2(C)O)O[C@H](C)C[C@@H]1N(C)C` the max response (CRL-7250) was 0.377%, the outcome (HEK293) was “inactive” and the max response (HaCat) was 0.29%. For the same molecule, the max response (KB-3-1) was 2.69%.

`O=C(Oc1ccccc1)c1cccc(C(=O)Oc2ccccc2)c1` was tested, and the max response (CRL-7250) was -12.1%, the max response (HEK293) was 3.23% and the outcome (HaCat) was “inactive”. For the same molecule, the max response (KB-3-1) was -6.63%.

With `O=C(COCCOCCOCC(=O)Nc1c(I)cc(I)c(C(=O)O)c1I)Nc1c(I)cc(I)c(C(=O)O)c1I` the outcome (CRL-7250) was “inactive”, the max response (HEK293) was 0.699% and the outcome (HaCat) was “inactive”. The max response (KB-3-1) was -17%.

Molecule `CC(C)C(C)(C)C(C)(C)C(C)(C)S` has a max response (CRL-7250) of -4.15%, a max response (HEK293) of -4.55% and a max response (HaCat) of 4.37%. The max response (KB-3-1) was -15.8%.

With `CCN1CCN(C(=O)N[C@@H](C(=O)N[C@@H]2C(=O)N3[C@@H]2SC(C)(C)[C@H]3C(=O)O)c2ccccc2)C(=O)C1=O` the outcome (CRL-7250) was “inactive”, the max response (HEK293) was -1.44% and the outcome (HaCat) was “inactive”. For the same molecule, the max response (KB-3-1) was -9.16%.

Molecule `OC(CCCN1CCCCC1)(c1ccccc1)c1ccccc1` has a max response (CRL-7250) of -11.1%, a max response (HEK293) of -39.9% and a max response (HaCat) of -16%. It also gave a max response (KB-3-1) of -5.63%.

In the case of `CCOC(=O)NNc1nncc2ccccc12`, the max response (CRL-7250) is reported as -0.257%, the max response (HEK293) is reported as -5.42% and the outcome (HaCat) is reported as “inactive”. For the same molecule, the max response (KB-3-1) was -9.29%.

`CCOc1ccc(NS(=O)(=O)c2ccc(N)cc2)nn1` was tested, and the max response (CRL-7250) was 2.59%, the outcome (HEK293) was “inactive” and the max response (HaCat) was 1.89%. The max response (KB-3-1) was -7.66%.

For `CC(C)N(CCC(=O)c1ccc2ccccc2c1)Cc1ccccc1`, the max response (CRL-7250) was -24.3%, the max response (HEK293) was -116% and the outcome (HaCat) was “inactive; activator”. For the same molecule, the max response (KB-3-1) was -5.46%.

For `C=CC[N+]1([C@H]2C[C@H]3[C@@H]4CC[C@H]5C[C@H](OC(C)=O)[C@@H](N6CCCCC6)C[C@]5(C)[C@H]4CC[C@]3(C)[C@H]2OC(=O)CC)CCCCC1`, the max response (CRL-7250) was -0.558%, the max response (HEK293) was 0.459% and the max response (HaCat) was 4.73%. The outcome (KB-3-1) was “inactive”.

With `O=C(OCC(COC(=O)c1cccnc1)(COC(=O)c1cccnc1)COC(=O)c1cccnc1)c1cccnc1` the outcome (CRL-7250) was “inactive”, the max response (HEK293) was -3.93% and the outcome (HaCat) was “inactive”. For the same molecule, the max response (KB-3-1) was -20.2%.

In the case of `Cc1ccccc1N1CCN(CCc2nnc3n2CCCC3)CC1`, the max response (CRL-7250) is reported as -7.88%, the outcome (HEK293) is reported as “inactive” and the max response (HaCat) is reported as -11.8%. The max response (KB-3-1) was -5.62%.

`COc1ccccc1OCC1CNC(=O)O1` (stereo not given) gave a max response (CRL-7250) of -7.57%, a max response (HEK293) of 2.95% and a max response (HaCat) of -20.6%. The max response (KB-3-1) was -0.906%.

`CSc1ccc(/C=C2/C(C)=C(CC(=O)O)c3cc(F)ccc32)cc1` was tested, and the outcome (CRL-7250) was “inactive”, the max response (HEK293) was 0.521% and the outcome (HaCat) was “inactive”. For the same molecule, the max response (KB-3-1) was -18.2%.

With `O=C(O)[C@@H](O)[C@H](O)[C@H](O)[C@@H](O)C(=O)O` the max response (CRL-7250) was -8.84%, the max response (HEK293) was 3.38% and the outcome (HaCat) was “inactive”. The max response (KB-3-1) was -10.9%.

For `N[C@@H](Cn1ccc(=O)c(O)c1)C(=O)O`, the max response (CRL-7250) was -0.877%, the max response (HEK293) was -0.669% and the outcome (HaCat) was “inactive”. It also gave a max response (KB-3-1) of 7.53%.

`O=C(O)c1[nH]n(-c2ccc(S(=O)(=O)O)cc2)c(=O)c1N=Nc1ccc(S(=O)(=O)O)cc1` was tested, and the max response (CRL-7250) was 0.833%, the max response (HEK293) was 1.51% and the outcome (HaCat) was “inactive”. The max response (KB-3-1) was 3.04%.

With `C=CCOc1cc(Cl)ccc1C(=O)NCCN(CC)CC` the max response (CRL-7250) was -3.78%, the max response (HEK293) was -33.1% and the outcome (HaCat) was “inactive”. For the same molecule, the max response (KB-3-1) was 6.3%.

With `O=C(Oc1ccccc1)c1ccccc1O` the outcome (CRL-7250) was “inactive”, the outcome (HEK293) was “inactive” and the outcome (HaCat) was “inactive”. It also gave a max response (KB-3-1) of -0.601%.

`CN1C(=O)c2ccccc2C1=O` gave a max response (CRL-7250) of 3.83%, a max response (HEK293) of -4.39% and a max response (HaCat) of -13.2%. It also gave a max response (KB-3-1) of -21%.

`CCOC(=O)OCC/C(SC(=O)OCC)=C(\C)N(C=O)Cc1cnc(C)nc1N` was tested, and the max response (CRL-7250) was -3.12%, the max response (HEK293) was -0.945% and the max response (HaCat) was -10.8%. The max response (KB-3-1) was -13.2%.

With `CC(=O)OCC(=O)[C@@]1(O)[C@H](OC(C)=O)C[C@H]2[C@@H]3CCC4=CC(=O)C=C[C@]4(C)[C@@]3(F)[C@@H](O)C[C@@]21C` the outcome (CRL-7250) was “inactive”, the outcome (HEK293) was “inactive” and the outcome (HaCat) was “inactive”. It also gave a max response (KB-3-1) of 1.08%.

In the case of `CCC(C(=O)NC(=O)NC(C)=O)c1ccccc1` (stereo not given), the max response (CRL-7250) is reported as 2.16%, the max response (HEK293) is reported as -0.744% and the outcome (HaCat) is reported as “inactive”. For the same molecule, the max response (KB-3-1) was 0.82%.

In the case of `O=C(O)Cc1ccc(OCCNC[C@H](O)c2ccccc2)cc1`, the outcome (CRL-7250) is reported as “inactive”, the max response (HEK293) is reported as -3.07% and the max response (HaCat) is reported as 2.67%. For the same molecule, the max response (KB-3-1) was -1.64%.

With `COc1ccccc1N1CCN(CCN2C(=O)CC3(CCCC3)CC2=O)CC1` the max response (CRL-7250) was -8.79%, the outcome (HEK293) was “inactive” and the outcome (HaCat) was “inactive”. It also gave a max response (KB-3-1) of 1.39%.

Work on `OCCCc1ccccc1` yielded a max response (CRL-7250) of -10.6%, a max response (HEK293) of -4.71% and a max response (HaCat) of -3%. The max response (KB-3-1) was -4.85%.

With `Cc1ncc(CO)c(CO)c1O` the max response (CRL-7250) was 1.45%, the max response (HEK293) was 4.28% and the outcome (HaCat) was “inactive”. It also gave a max response (KB-3-1) of -24.2%.

`CO[C@]1(NC(=O)CSC(F)F)C(=O)N2C(C(=O)O)=C(CSc3nnnn3CCO)CO[C@H]21` gave a max response (CRL-7250) of -1.31%, a max response (HEK293) of -23.2% and a max response (HaCat) of 4.33%. For the same molecule, the outcome (KB-3-1) was “inactive”.

Work on `C[N+](C)(CCOc1ccccc1)Cc1cccs1` yielded a max response (CRL-7250) of -3.68%, a max response (HEK293) of -16.4% and a max response (HaCat) of 2.51%. The max response (KB-3-1) was -7.87%.

`CC(C)=CCC/C(C)=C/CC/C(C)=C/CCC(=O)OC/C=C(\C)CCC=C(C)C` was tested, and the max response (CRL-7250) was -7.77%, the max response (HEK293) was -2.81% and the outcome (HaCat) was “inactive”. The max response (KB-3-1) was -12.9%.

With `CCCCCOc1ccc(C2SC(=O)NC2=O)cc1OCC` (stereo not given) the max response (CRL-7250) was -3.49%, the max response (HEK293) was 3.99% and the outcome (HaCat) was “inactive”. For the same molecule, the outcome (KB-3-1) was “inactive”.
